Screening data (PubChem BioAssay)
Compounds with a hit are over-represented: about 2.5% of the library has one in this group of screens.
LGR2 antag – blocks bursicon-induced cAMP signaling via Drosophila LGR2; HEK293 LGR2, CRE-luciferase, bursicon-stimulated, 4 h; inhibition, % at 9.99 µM; actives 0.35% (n = 380,000);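 active means drop in luminescence signal, shown as inhibition above about 50% in the replicate tests, limit read from the data, passing the limit was not always enough; inconclusive means probably only some replicates passing the limit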;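 further: agonist challenge used bursicon conditioned medium at about half maximal strength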
TWEAK-Fn14 inh – blocks TWEAK-Fn14 interaction in a reporter cell assay; TWEAK-stimulated Fn14 reporter cells, luciferase luminescence, 8 h; actives 2% (n = 360,000); inhibition, % at 10 µM; in the data active means inhibition above about 50%
LMP1 NFkB inh – Epstein-Barr LMP1 NF-kappaB reporter inhibition; LMP1-induced NF-kappaB luciferase reporter cells, luminescence; inhibition, % at 12.5 µM; actives 0.69% (n = 350,000); AID 504558; in the data active means inhibition above about 41%; inconclusive means no clear call, values can overlap the other calls
TROY NFkB inh – inhibitors of TROY-dependent NF-kB signaling; Q293 LMP1-TROYcd NF-kB luciferase reporter, 4 h; inhibition, % at 10 µM; actives 0.98% (n = 360,000); AID 1347056;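 active means compounds whose plate-normalised and pattern-corrected inhibition of the luciferase reporter signal at the single screening dose is 50% or more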
EWS-Fli inh – blocks EWS/Fli oncoprotein-driven transcription | inhibition, % at 12.6 µM | AID 651661 | actives 0.67% (n = 350,000) | A673 NR0B1-luciferase reporter, viability-normalised;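 active means mean inhibition of at least 50% after viability correction, with every replicate also passing that limit; inconclusive means mean reaches 50% but only one of two replicates passes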;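 further: firefly luciferase signal divided by Alamar Blue viability fluorescence both relative to DMSO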
Numbers stand for hits; – = inactive; ? = inconclusive; · = no result given.

SMILES | LGR2 antag | TWEAK-Fn14 inh | LMP1 NFkB inh | TROY NFkB inh | EWS-Fli inh
Cc1c(C(c2ccccc2O)c2c(C)n(C)n(-c3ccccc3)c2=O)c(=O)n(-c2ccccc2)n1C | – | – | – | – | –
CCCNC(=O)N(C)C[C@@H]1Oc2ncc(-c3ccc(F)cc3)cc2C(=O)N([C@H](C)CO)C[C@H]1C | – | · | · | · | –
COc1ccccc1N(C)S(=O)(=O)c1ccc(C(=O)NCCc2ccc(F)cc2)cc1 | – | 53 | – | – | –
O=C(CC(F)(F)F)N1C[C@@H]2[C@H](c3ccccc31)[C@@H](CO)N2C(=O)Cc1cccnc1 | – | · | · | · | –
Cc1ccccc1-c1nnc(NC(=O)c2ccc(N3C(=O)CCC3=O)cc2)s1 | – | – | – | – | –
CCCC(=O)Nc1ccc2c(c1)C(=O)N(C)C[C@@H](OC)[C@H](C)CN(C(=O)CN(C)C)[C@@H](C)CO2 | – | · | · | · | –
CNC(=O)C1=NCCCc2cc(OC)c(OC)cc21 | – | – | 64.2 | – | ·
CC(C)C[C@H]1CNC(=S)N1C[C@H]1CCCN1C[C@H](Cc1ccc(O)cc1)N1C[C@H](Cc2ccc(O)cc2)N(CC2CCCCCC2)C1=S | – | 59.8 | · | – | –
COC(=O)c1[nH]c2c(c1C)C(=O)CC(c1cc(OC)ccc1OC)C2 (configuration not stated) | – | – | – | – | 54
N#CC1=C(N)Oc2c(ccc3cccnc23)C1c1ccccc1 (configuration not stated) | – | – | – | – | 58.8
O=C1c2ccccc2C(Nc2ccc(Cl)cc2)N1CCN1CCOCC1 (configuration not stated) | – | – | 83 | – | –
CCN(CC)c1ccc2cc(C(C)=O)c(=O)oc2c1 | – | – | – | – | ·
O=C(c1cc(-c2ccc(Br)cc2)on1)N1CCCCCC1 | – | – | – | – | –
CCOc1ccc(C(=O)NCCCCNC(=O)c2ccc(OCC)cc2)cc1 | – | – | – | – | –
O=C(COC(=O)c1cc(S(=O)(=O)Nc2ccccc2Cl)ccc1O)Nc1nc2ccccc2s1 | – | – | – | 60 | –
O=C(CCCN1C(=O)/C(=C/c2ccccc2Cl)SC1=S)NNC(=O)c1ccccc1Cl | – | 78 | 44 | – | 66
CCCc1cc(=O)[nH]c(SCC)n1 | · | – | – | – | ·
COC(=O)c1c(C)oc2ccc(N(C(=O)c3ccncc3)S(=O)(=O)c3ccc(C)cc3C)cc12 | – | 80 | – | 66 | ·
Cc1ccc(CCNC(=O)CCn2ccc3cc(S(=O)(=O)N4CCCC4)ccc32)cc1 | – | – | – | – | –
CC=Cc1ccc2n(c1=O)C[C@H]1[C@H](CO)[C@@H](C(=O)NCC3CC3)[C@@H]2N1Cc1ccccc1F (mixture of isomers) | – | · | · | · | –
COc1ccc(CN(C)C[C@@H]2OCCCC[C@H](C)Oc3ccc(NS(=O)(=O)c4ccc(OC)cc4)cc3C(=O)N([C@@H](C)CO)C[C@@H]2C)cc1 | – | · | · | · | 69
CC(=O)Oc1ccc2ccccc2c1C(NC(=O)Cc1ccccc1)c1ccc(Cl)cc1 (configuration not stated) | · | 55 | – | – | ·
Cc1ccc(S(=O)(=O)N(C)C[C@H]2Oc3ccc(NC(=O)Nc4cccc5ccccc45)cc3C(=O)N([C@@H](C)CO)C[C@@H]2C)cc1 | – | · | · | · | –
c1ccc2c(C3=NNC(=NC4CCCCC4)SC3)c[nH]c2c1 | – | – | – | – | –
CCn1c(SCC(=O)N2CCCCCC2)nc2ccccc2c1=O | – | – | – | – | –
SMILES | LGR2 antag | TWEAK-Fn14 inh | LMP1 NFkB inh | TROY NFkB inh | EWS-Fli inh
Cc1ccccc1S(=O)(=O)N1C[C@H](O)COC[C@H]2O[C@H](CC(=O)NCCc3ccccc3)CC[C@@H]21 | – | · | · | · | –
CCCCOC(=O)c1ccc(NC(=O)c2c(OC)cccc2OC)cc1 | – | – | – | 83 | –
CCN(CC)S(=O)(=O)c1cccc(-c2nnc(SCc3nc4ccccc4s3)o2)c1 | · | – | – | 57 | ·
Cc1cc(=O)n2[nH]c(C)c(-c3ccccc3)c2n1 | · | – | – | – | ·
COc1cccc(/C=N/NC(=S)Nc2cccc(C(=O)O)c2)c1O | 66 | – | – | – | 61
COc1ccc(-c2nc(-c3cccnc3)no2)cc1OC | – | 84.3 | – | – | –
O=C1/C(=C/c2cccnc2)SC(=S)N1Cc1ccco1 | – | – | 42.6 | – | –
CCSC1=C(C#N)C(c2ccc(C)o2)CC(=O)N1 (configuration not stated) | – | – | 49 | – | –
CCC(C)N1C(=O)CCC1C(=O)N1CCN(c2ccc(F)cc2)CC1 (configuration not stated) | – | – | 64 | – | ·
